Assay [1] is described as follows: qHTS assay to identify small molecule antagonists of the glucocorticoid receptor (GR) signaling pathway - cell viability counter screen (AID 720693). Also: nearly all actives have a fitted effect of over 55% in size. In general terms: qHTS replaces the single test concentration by a dilution series.
Assay [2] in a line: qHTS assay for identifying genotoxic compounds that show differential cytotoxicity against isogenic chicken DT40 cell lines with known DNA damage response pathways - wild type cell line (AID 743012). Also: nearly all actives have a fitted effect of over 60% in size. The gist of the method:
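Quantitative HTS on parental DT40 cells: 40 h compound treatment at 37 C/5% CO2, with viability then determined by CellTiter-Glo luminescence. Values serve as the DNA repair-proficient reference for differential cytotoxicity.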

Assay [3] can be described thus: qHTS assay for identifying genotoxic compounds that show differential cytotoxicity against isogenic chicken DT40 cell lines with known DNA damage response pathways - Rev3 mutant cell line (AID 743014). Also: nearly all actives have a fitted effect of over 55% in size. Also: potency is read from the fitted curve at half-maximal effect.
The nature of assay [4]: qHTS assay for identifying genotoxic compounds that show differential cytotoxicity against isogenic chicken DT40 cell lines with known DNA damage response pathways - Rad54/Ku70 mutant cell line (AID 743015). Also: nearly all actives have a fitted effect of over 60% in size. Also: potency is read from the fitted curve at half-maximal effect.
The nature of assay [5]: qHTS assay to identify small molecule antagonists of the androgen receptor (AR) signaling pathway - cell viability counter screen (AID 743033; also: nearly all actives have a fitted effect of over 45% in size).
The nature of assay [6]: qHTS assay to identify small molecule antagonists of the androgen receptor (AR) signaling pathway using the MDA cell line - cell viability counter screen (AID 743041; also: nearly all actives have a fitted effect of over 45% in size). Summed up: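 Same-well cytotoxicity was assessed by CellTiter-Fluor in MDA-kb2 AR-luc cells after 16 h of compound treatment under R1881 agonism.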
A short description of assay [7]: qHTS assay to identify small molecule antagonists of the thyroid receptor (TR) signaling pathway - cell viability counter screen (AID 743064). Also: nearly all actives have a fitted effect of over 50% in size. Summed up:
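GH3.TRE-Luc rat pituitary cells dosed after 4 hr plating, co-stimulated with T3 at 1 nM final, incubated 23.5 h at 37 C. Viability measured in the same wells by CellTiter-Fluor fluorescence after 30 min further at 37 C.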

Assay [8] in a line: qHTS assay to identify small molecule antagonists of the thyroid receptor (TR) signaling pathway (AID 743065). Also: series mostly up to about 70 µM; nearly all actives have a fitted effect of over 55% in size. The gist of the method: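 GH3.TRE-Luc rat pituitary cells (two TREs driving luciferase) were dosed with compound, then stimulated with 1 nM T3 (final) for 23.5 h at 37 C. ONE-Glo luminescence was the read-out, with CellTiter-Fluor fluorescence as the cytotoxicity counter-screen.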

The subject of assay [9] is thyroid hormone receptor (rat, GH3 cells). In words: qHTS assay to identify small molecule agonists of the thyroid receptor (TR) signaling pathway (AID 743066; calls by dose curve).
Assay [10] can be described thus: qHTS assay to identify small molecule antagonists of the estrogen receptor alpha (ER-alpha) signaling pathway - cell viability counter screen (AID 743074; calls by dose curve;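 also: HEK293 cells carrying ER-alpha-UAS-bla reporter stimulated with 17beta-estradiol; nearly all actives have a fitted effect of over 45% in size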).
Assay [11] in a line: qHTS assay to identify small molecule antagonists of the estrogen receptor alpha (ER-alpha) signaling pathway using the BG1 cell line - cell viability counter screen (AID 743081).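 Also: compound given together with 17beta-estradiol as the ER stimulus; series mostly up to about 70 µM; nearly all actives have a fitted effect of over 45% in size.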
Another assay concerns the target Aromatase (Homo sapiens) (UniProt P11511). In words: qHTS assay to identify aromatase inhibitors (AID 743083). Also: series mostly up to about 70 µM; nearly all actives have a fitted effect of over 55% in size.
Assay [12] deals with Estrogen receptor (Homo sapiens) (UniProt P03372). In words: qHTS assay to identify small molecule antagonists of the estrogen receptor alpha (ER-alpha) signaling pathway (AID 743069; active = well fitted curve in the direction sought with a large enough effect in the signal ratio in the repeat runs, not every such curve was filed as active; the % refers to the signal ratio). The gist of the method: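 Reporter cells (ER-alpha-bla, HEK293 background) are conditioned overnight in stripped-serum medium (2% charcoal-stripped FBS). Compound and 17beta-estradiol exposure runs 18 hr at 37C, 5% CO2.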
Sequence of Estrogen receptor (Homo sapiens) (P03372 whole entry, looked up): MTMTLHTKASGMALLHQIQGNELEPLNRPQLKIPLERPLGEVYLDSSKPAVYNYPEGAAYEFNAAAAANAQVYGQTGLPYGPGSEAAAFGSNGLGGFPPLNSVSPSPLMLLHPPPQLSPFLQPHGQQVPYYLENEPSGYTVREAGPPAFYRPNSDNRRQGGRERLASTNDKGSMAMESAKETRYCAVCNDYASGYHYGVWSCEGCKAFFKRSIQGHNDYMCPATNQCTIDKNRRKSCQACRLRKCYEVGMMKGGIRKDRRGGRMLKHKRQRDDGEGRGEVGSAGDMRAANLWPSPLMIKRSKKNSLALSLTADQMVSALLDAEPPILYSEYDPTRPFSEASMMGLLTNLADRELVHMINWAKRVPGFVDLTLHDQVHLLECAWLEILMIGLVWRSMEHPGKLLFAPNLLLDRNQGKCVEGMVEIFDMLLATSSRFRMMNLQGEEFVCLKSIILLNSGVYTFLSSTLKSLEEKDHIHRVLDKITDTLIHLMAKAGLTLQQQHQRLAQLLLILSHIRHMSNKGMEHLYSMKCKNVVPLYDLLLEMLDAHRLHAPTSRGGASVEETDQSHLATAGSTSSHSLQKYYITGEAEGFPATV

For assay [13] the target is unchanged. The assay is described as follows: qHTS assay to identify small molecule agonists of the estrogen receptor alpha (ER-alpha) signaling pathway (AID 743075; calls by dose curve;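 also: HEK293 GripTite cells with ER-alpha and UAS-driven beta-lactamase reporter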).
For assay [14] the target is unchanged. In words: qHTS assay to identify small molecule agonists of the estrogen receptor alpha (ER-alpha) signaling pathway using the BG1 cell line (AID 743079). Also: nearly all actives have a fitted effect of over 20% in size.
Assay [15] is described as follows: qHTS assay to identify small molecule antagonists of the estrogen receptor alpha (ER-alpha) signaling pathway using the BG1 cell line (AID 743080; calls by dose curve;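 also: BG1 cells stimulated with 17beta-estradiol alongside compound; series mostly up to about 70 µM; nearly all actives have a fitted effect of over 25% in size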). The gist of the method: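 Luminescence from a 4×ERE-luciferase reporter in BG1-Luc-4E2 cells served as read-out. Cells, pre-cultured 5 days in stripped-serum phenol-red-free medium, were exposed to compound with 17beta-estradiol co-stimulation for 21.5 h at 37 C.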

This note sets out measurements from PubChem BioAssay (Tox21).

SMILES strings stand for the structures. “And” between values parts separate entries of the source, which are not always exact repeats. Identical values can stand only once. Records with an inconclusive call do not appear. Where a structure was tested more than once in an assay, its records may differ in their call. The source made the active and inactive calls. Unless noted, calls follow the shape of the dose curve; as a rule, active = well fitted curve in the direction sought with a large enough effect in the repeat runs; inconclusive = weak or mixed curves; inactive = no such curve, though single readings can be large; an effect the other way counts as inactive or inconclusive.

Sequence of Aromatase (Homo sapiens) (P11511 whole entry, looked up): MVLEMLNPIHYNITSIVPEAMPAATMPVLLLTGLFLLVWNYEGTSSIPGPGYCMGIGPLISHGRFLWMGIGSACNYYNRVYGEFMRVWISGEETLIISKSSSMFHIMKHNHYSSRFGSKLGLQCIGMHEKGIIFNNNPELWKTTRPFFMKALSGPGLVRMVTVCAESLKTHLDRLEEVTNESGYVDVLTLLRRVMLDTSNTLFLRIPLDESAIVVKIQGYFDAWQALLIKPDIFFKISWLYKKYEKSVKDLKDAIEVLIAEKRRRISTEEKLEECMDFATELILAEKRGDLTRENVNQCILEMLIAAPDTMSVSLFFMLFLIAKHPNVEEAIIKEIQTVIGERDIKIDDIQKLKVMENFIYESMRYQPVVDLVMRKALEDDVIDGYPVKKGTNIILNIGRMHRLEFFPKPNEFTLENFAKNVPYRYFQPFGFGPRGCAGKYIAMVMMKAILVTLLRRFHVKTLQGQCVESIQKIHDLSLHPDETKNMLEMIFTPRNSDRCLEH

As for `O=P1(NCCCl)OCCCN1CCCl` (stereo not given), the Potency result in assay [1], in assay [2], in assay [3], in [4], in assay [7] and in assay [8] was “inactive” throughout. Besides, the Potency result (in assay [9]; with Aromatase (Homo sapiens)) was “inactive” in each case. For the same compound, the outcome in assay [5], in assay [6], in assay [10] and in [11] was inactive.

With `Cc1cccc(C)c1NC(=O)CN1CCCC1=O`, the Potency entry in [1], in [2], in [3], in assay [4], in [7] and in assay [8] was “inactive” each time. Also, the Potency entry (in assay [9]; in [12]; in [14]; with Aromatase (Homo sapiens)) was “inactive” throughout. For the same compound, the compound was called inactive in assay [5], in assay [6], in assay [10], in assay [13], in assay [15] and in [11].

For the compound `C[C@H]1C(=O)O[C@@H]2CCN3CC=C(COC(=O)[C@](C)(O)[C@]1(C)O)[C@H]23`, the Potency result in assay [1], in assay [2], in assay [7], in [8], in assay [9] and in [12] was “inactive” each time. Also, the Potency result (in assay [14]; in the assay with Aromatase (Homo sapiens)) was “inactive” throughout. Also, the Potency entry in assay [3] is “inactive and 15.4 µM (active)”; in [4], “inactive and 38.6 µM (active)”. Besides, the result in assay [5], in assay [6], in assay [10], in assay [13], in assay [15] and in [11] was inactive.

With `CCSC(=O)N1CCCCCC1`, the Potency entry in assay [1], in [2], in assay [3], in assay [4], in assay [7] and in assay [8] was “inactive” each time. Besides, the Potency entry (in assay [9]; in assay [12]; in [14]; with Aromatase (Homo sapiens)) was “inactive” in each case. Also, the compound was called inactive in [6], in assay [10], in assay [13], in assay [15] and in assay [11].

With `[N-]=[N+]=CC(=O)OC[C@H](N)C(=O)O`, the Potency result in assay [1], in assay [2], in assay [4], in assay [7], in [8] and in [9] was “inactive” each time. Also, the compound was classed as inactive in assay [5], in assay [6], in [10] and in [11].

Consider `CNC(=O)O/N=C/C(C)(C)SC`, for which the Potency entry in assay [1], in [2], in [4], in assay [7], in assay [8] and in assay [9] was “inactive” throughout. Also, the Potency result (in [12]; in assay [14]; in the assay with Aromatase (Homo sapiens)) was “inactive” each time. Further, the compound was classed as inactive in assay [5], in assay [6], in [10], in [13], in assay [15] and in [11].

Take `CNCC(O)c1ccc(O)cc1` (stereo not given): the Potency result in assay [1], in [2], in assay [4], in [7], in assay [8] and in [9] was “inactive” in each case. Moreover, the Potency result (in assay [12]; in assay [14]; with Aromatase (Homo sapiens)) was “inactive” in each case. Further, the outcome in [5], in assay [6], in assay [10], in assay [13], in assay [15] and in assay [11] was inactive.

As for `Cc1cccc(N)c1C`, the Potency entry in assay [1], in assay [2], in assay [3], in assay [4], in assay [7] and in [8] was “inactive” throughout. For the same compound, the Potency result (in assay [9]; in assay [12]; in assay [14]; with Aromatase (Homo sapiens)) was “inactive” each time. The compound was called inactive in assay [6], in [10], in [13], in [15] and in [11].

In the case of `Cc1cc(Cl)ccc1OC(C)C(=O)O` (stereo not given), the Potency result in assay [1], in [2], in assay [4], in assay [7], in [8] and in assay [9] was “inactive” in each case. The Potency entry (in [12]; in assay [14]; with Aromatase (Homo sapiens)) was “inactive” in each case. The compound was called inactive in assay [5], in assay [6], in assay [10], in assay [13], in assay [15] and in assay [11].

Regarding `Cl[C@H]1OCCO[C@@H]1Cl`, the Potency entry in assay [1], in [2], in [3], in assay [4], in [7] and in assay [8] was “inactive” throughout. Further, the Potency entry (in [9]; with Aromatase (Homo sapiens)) was “inactive” throughout. The compound was called inactive in assay [6], in assay [10] and in assay [11].
